From PubChem BioAssay (Tox21) come the findings set out here.

Records with an inconclusive call do not appear. Entries that show only a call come without a potency. Activity calls are given as the source filed them. The call rests on the fitted dose curve; in most records, active means well fitted activation curve with a large enough effect in the repeat runs; inconclusive means weak or mixed curves, or effect the other way; inactive means no such curve, though single readings can be large or run the other way.

The experiment can be described thus: qHTS assay to identify small molecule agonists of the estrogen related receptor signaling pathway with the pleiotropic PPARgamma coactivator (PGC) from Tox21 10K library (AID 1224842). Further: nearly all actives have a fitted effect of over 15% in size. The conditions noted are these: PGC/ERR reporter cell line, luciferase ONE-Glo, 18 h; series mostly up to 92.4 µM. Put shortly: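 Luminescence from One-Glo (30 min, room temperature) measured after PGC/ERR cells had 18 h at 37 C with pinned compound (23 nL in DMSO). Cells had been seeded at 2,000 per well and pre-incubated 6 h.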
With `CCCCCCCCCCCCCCCC[N+](C)(C)CCN(Cc1ccc(OC)cc1)c1ncccn1`, the Potency result was “inactive”.

For the compound `O=C(Oc1cccc2cccnc12)c1ccccc1`, the Potency result is “inactive”.

In the case of `OCCN1CCN(CC/C=C2/c3ccccc3Sc3ccc(C(F)(F)F)cc32)CC1`, the Potency result was “inactive”.

Consider `CCCCN1C(=O)[C@@H]([C@H](O)C2CCCCC2)NC(=O)C12CCN(Cc1ccc(Oc3ccc(C(=O)O)cc3)cc1)CC2`, for which the Potency result is “inactive”.

As to `CNCc1cc(F)ccc1Oc1ccc(Cl)c(Cl)c1`, the Potency result is “inactive”.

In the case of `O=C(Nc1cccc(Cl)c1)OCC#CCCl`, the Potency entry was “inactive”.

Take `CCCCCCCCCCCCCCCC(=O)OC[C@H](O)[C@H]1OC(=O)C(O)=C1O`: the Potency entry was “inactive”.

On to `CCOc1nc2cccc(C(=O)OC(C)OC(=O)OC3CCCCC3)c2n1Cc1ccc(-c2ccccc2-c2nn[nH]n2)cc1` (configuration not stated), for which the Potency entry is “inactive”.

On to `CCCCN(CCCC)c1ccc(C(=O)c2ccccc2C(=O)O)c(O)c1`, for which the Potency entry was “inactive”.

`Nc1ccc2cc(S(=O)(=O)O)cc(O)c2c1N=Nc1ccccc1C(F)(F)F`: the Potency entry was “inactive”.

In the case of `CCOC(=O)c1nc(C(Cl)(Cl)Cl)n(-c2ccc(Cl)cc2Cl)n1`, the Potency result is “inactive”.

For `O=c1c(-c2ccccc2)c1-c1ccccc1`, the Potency result is “inactive”.
